Potency and affinity values are given separately. Unmarked numbers belong to inactive results. Calls of active or inactive are those of the source.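 The calls were made as follows: active = ATP signal reduced by compound, with fitted active dose under ten times the top valid tested dose; inactive = the rest, compounds that increase ATP levels included.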
Experiment: cellular ATP toxicity in rat beta cells – cell-based, CellTiter-Glo luminescence, INS-1E, dry powder, cytotoxicity control for beta-cell cytokine protection project, dose response (AID 488864)
Conditions: INS-1E rat beta cells, 48 h, no cytokines; series mostly up to 26 µM; activity change, negative = ATP decrease: at the top concentration

SMILES	activity change, negative = ATP decrease	outcome
C[C@@H]1CN([C@@H](C)CO)C(=O)c2cccc(NS(=O)(=O)c3ccccc3)c2O[C@H]1CN(C)Cc1ccc(C(F)(F)F)cc1	1.05%	
Cc1ccc(S(=O)(=O)N(C)C[C@@H]2Oc3c(NC(=O)Nc4ccccc4)cccc3C(=O)N([C@@H](C)CO)C[C@H]2C)cc1	8.13%	
COc1ccc(S(=O)(=O)N(C)C[C@@H]2Oc3c(NC(=O)Nc4cccc5ccccc45)cccc3C(=O)N([C@@H](C)CO)C[C@H]2C)cc1F	12%	
C[C@@H]1CN([C@@H](C)CO)C(=O)c2cccc(NC(=O)Nc3cccc4ccccc34)c2O[C@H]1CN(C)S(=O)(=O)c1cccs1	8.1%	
COc1ccc(S(=O)(=O)N(C)C[C@@H]2Oc3c(NC(=O)Nc4cccc5ccccc45)cccc3C(=O)N([C@@H](C)CO)C[C@H]2C)c(OC)c1	7.76%	
COc1ccc(S(=O)(=O)N(C)C[C@@H]2Oc3c(NC(=O)Nc4c(C)noc4C)cccc3C(=O)N([C@@H](C)CO)C[C@H]2C)cc1	2.2%	
COc1ccc(S(=O)(=O)N(C)C[C@@H]2Oc3c(NC(=O)Nc4ccccc4)cccc3C(=O)N([C@H](C)CO)C[C@H]2C)cc1	1.41%	
C[C@@H]1CN([C@@H](C)CO)C(=O)c2cccc(NC(=O)Nc3ccc(F)cc3)c2O[C@H]1CN(C)S(=O)(=O)c1ccc(Cl)cc1	8.98%	
C[C@@H]1CN([C@@H](C)CO)C(=O)c2cccc(NC(=O)Nc3cccc4ccccc34)c2O[C@H]1CN(C)S(=O)(=O)c1ccccc1	6.66%	
C[C@@H]1CN([C@@H](C)CO)C(=O)c2cccc(NC(=O)Nc3cccc4ccccc34)c2O[C@H]1CN(C)S(=O)(=O)c1ccccc1F	6.08%	
COc1ccc(S(=O)(=O)N(C)C[C@@H]2Oc3c(NC(=O)Nc4ccccc4)cccc3C(=O)N([C@@H](C)CO)C[C@H]2C)cc1	2.87%	
C[C@@H]1CN([C@@H](C)CO)C(=O)c2cccc(NC(=O)Nc3cccc4ccccc34)c2O[C@H]1CN(C)S(=O)(=O)c1ccc(F)cc1	3.33%	
C[C@@H]1CN([C@@H](C)CO)C(=O)c2cccc(NC(=O)Nc3cccc(Cl)c3Cl)c2O[C@H]1CN(C)S(=O)(=O)c1ccc2c(c1)OCCO2	2.89%	
C[C@@H]1CN([C@@H](C)CO)C(=O)c2cccc(NC(=O)Nc3cccc4ccccc34)c2O[C@H]1CN(C)S(=O)(=O)c1ccc2c(c1)OCO2	-1.3%	
COc1ccc(S(=O)(=O)N(C)C[C@@H]2Oc3c(NC(=O)Nc4ccc(C(F)(F)F)cc4)cccc3C(=O)N([C@@H](C)CO)C[C@H]2C)cc1	-1.88%	
COc1ccc(S(=O)(=O)N(C)C[C@@H]2Oc3c(NS(=O)(=O)c4ccc(C)cc4)cccc3C(=O)N([C@@H](C)CO)C[C@H]2C)cc1	7.96% [at 23.5 µM]	
Cc1ccc(S(=O)(=O)N(C)C[C@@H]2Oc3c(NC(=O)Nc4cccc5ccccc45)cccc3C(=O)N([C@H](C)CO)C[C@H]2C)cc1	5.66% [at 23.5 µM]	
C[C@@H]1CN([C@@H](C)CO)C(=O)c2cccc(NC(=O)Nc3cccc4ccccc34)c2O[C@H]1CN(C)CC1CC1	0.187%	
C[C@@H]1CN([C@@H](C)CO)C(=O)c2cccc(NC(=O)Nc3cccc4ccccc34)c2O[C@H]1CN(C)S(=O)(=O)c1ccc(Cl)cc1	3.29%	
COc1ccc(S(=O)(=O)N(C)C[C@@H]2Oc3c(NC(=O)c4cccc5ccccc45)cccc3C(=O)N([C@@H](C)CO)C[C@H]2C)cc1	4.48%	
COc1ccc(S(=O)(=O)N(C)C[C@@H]2Oc3c(NC(=O)c4ccncc4)cccc3C(=O)N([C@@H](C)CO)C[C@H]2C)cc1	-4.04%	
C[C@@H]1CN([C@H](C)CO)C(=O)c2cccc(NC(=O)Nc3ccc(F)cc3)c2O[C@H]1CN(C)S(=O)(=O)c1ccc(Cl)cc1	11.6%	
Cc1noc(C)c1NC(=O)N(C)C[C@@H]1Oc2c(NC(=O)Nc3cccc4ccccc34)cccc2C(=O)N([C@@H](C)CO)C[C@H]1C	0.037%	
C[C@@H]1CN([C@H](C)CO)C(=O)c2cccc(NC(=O)Nc3cccc4ccccc34)c2O[C@H]1CN(C)S(=O)(=O)c1ccc(Cl)cc1	6.88%	
C[C@@H]1CN([C@@H](C)CO)C(=O)c2cccc(NC(=O)Nc3cccc4ccccc34)c2O[C@H]1CN(C)S(=O)(=O)c1ccc2c(c1)OCCO2		inactive
C[C@@H]1CN([C@@H](C)CO)C(=O)c2cccc(NC(=O)Nc3cccc4ccccc34)c2O[C@H]1CN(C)S(=O)(=O)c1ccc2ncsc2c1	-1.15%	
C[C@@H]1CN([C@H](C)CO)C(=O)c2cccc(NC(=O)Nc3ccccc3)c2O[C@H]1CN(C)S(=O)(=O)c1ccc(F)cc1	1.43%	
COc1ccc(S(=O)(=O)N(C)C[C@@H]2Oc3c(NC(=O)c4cc(C)nn4C)cccc3C(=O)N([C@@H](C)CO)C[C@H]2C)cc1	4.75%	
COc1ccc(S(=O)(=O)N(C)C[C@@H]2Oc3c(NC(=O)NC4CCCCC4)cccc3C(=O)N([C@@H](C)CO)C[C@H]2C)cc1	6.92%	
